Only some compounds are listed: those with a hit (about 19% of all), similar ones and a draw of the others.
IL-1B inflam inh – inflammasome signaling inhibition, IL-1 beta readout. actives 4.7% (n = 360,000). AID 743279. THP-1 LPS/ATP IL-1B secretion, AlphaLISA, 16 h; stronger effect = lower value. activity change, % at 57.5 µM; in the data active = activity change below about -50%; inconclusive = mostly about -30% to -49%
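THP-1 cells pretreated 1 hr with compounds (up to 57.5 uM final), then stimulated with LPS (250 ng/mL final) plus ATP (1.25 mM final); secreted IL-1B measured by AlphaLISA after 16 hr, decreased signal indicating inhibition.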
TDP1 cell noCPT – qHTS for Inhibitors of human tyrosyl-DNA phosphodiesterase 1 (TDP1): qHTS in cells in absence of CPT; DT40 Tdp1-/- hTDP1 cells, no CPT, ATP luminescence, 48 h; Potency, µM (series often up to 46.2 µM), for the others: at the top dose activity change, negative = growth inhibition, hits mostly inhibitors; actives 15% (n = 420,000); AID 686978, 2013; also: potency is read from the fitted curve at half-maximal effect; nearly all actives have a fitted effect of over 55% in size
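Camptothecin absent (DMSO only). Human TDP1-complemented DT40 knockout cells, 400 cells/well, 37 °C for minimum 48 hr; ATP measured via CellTiter-Glo, 30 min dark incubation, luminescence.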
ELG1 repair inh – inhibitors of ELG1-dependent DNA repair in HEK293T cells; HEK293T ELG1-luciferase reporter, luminescence, 16 h; DNA damage induced by 5-fluorouridine; actives 2.3% (n = 330,000); Potency, µM (doses to about 46.1 µM), for inactives: top-dose activity change, negative = inhibition, actives largely listed as inhibitors; also: potency is read from the fitted curve at half-maximal effect; nearly all actives have a fitted effect of over 55% in size
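HEK293T cells expressing luciferase-tagged ELG1 (2,000/well) received 5-Fluorouridine plus compound or DMSO for 16 hr at 37 °C. Luciferase was read by ONE-Glo luminescence after 30 min at room temperature.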
Giardia killer – Giardia lamblia killing; Giardia lamblia trophozoite viability; activity change, % at 7.66 µM, hits read low; actives 0.15% (n = 340,000); in the data active = activity change below about -80%; inconclusive = between about -30% and that limit;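 also: parasites exposed to compound for two days anaerobically before the ATP read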
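Killing of trophozoites was scored by loss of ATP luminescence after a 48 hrs anaerobic exposure to compounds at 37 deg C, using 100 cells per well.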
TDP1 block – blocks human tyrosyl-DNA phosphodiesterase 1. Q9NUW8. recombinant TDP1, AlphaScreen DNA substrate cleavage. Potency, µM (series often up to 130 µM), inactives show top-dose activity change, negative = inhibition, actives largely listed as inhibitors. actives 0.28% (n = 350,000). AID 485290; also: potency is read from the fitted curve at half-maximal effect; nearly all actives have a fitted effect of over 40% in size
Target sequence (Q9NUW8 whole entry, looked up): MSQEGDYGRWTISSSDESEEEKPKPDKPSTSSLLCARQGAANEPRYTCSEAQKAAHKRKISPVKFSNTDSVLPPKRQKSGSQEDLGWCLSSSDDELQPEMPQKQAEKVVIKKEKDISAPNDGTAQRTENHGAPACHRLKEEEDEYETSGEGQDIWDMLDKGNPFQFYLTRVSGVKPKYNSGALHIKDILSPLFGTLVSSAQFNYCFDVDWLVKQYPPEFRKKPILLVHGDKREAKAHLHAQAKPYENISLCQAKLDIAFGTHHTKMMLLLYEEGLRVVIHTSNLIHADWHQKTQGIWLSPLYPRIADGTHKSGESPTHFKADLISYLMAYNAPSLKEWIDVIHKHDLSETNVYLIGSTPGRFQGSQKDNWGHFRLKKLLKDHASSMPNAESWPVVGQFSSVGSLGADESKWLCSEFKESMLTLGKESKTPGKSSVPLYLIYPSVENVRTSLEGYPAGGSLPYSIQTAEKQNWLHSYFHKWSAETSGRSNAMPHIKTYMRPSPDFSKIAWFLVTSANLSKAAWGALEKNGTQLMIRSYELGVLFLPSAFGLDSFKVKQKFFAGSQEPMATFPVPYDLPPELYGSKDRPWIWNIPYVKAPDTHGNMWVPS
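Here, a 5' biotin and 3' phosphotyrosine-FITC DNA oligonucleotide reports Tdp1 activity: intact substrate bridges AlphaScreen beads, while cleavage leaves a 3' phosphate and drops signal. All incubations at room temperature.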
TDP1 cell CPT – DT40-hTDP1 cell growth loss with CPT | actives 12% (n = 420,000) | chicken DT40 Tdp1-/-;hTDP1 cells + 20 nM CPT, ATP luminescence, 48 h | Potency, µM (titrated, usually from 46.2 µM), without a hit: at the highest dose activity change, negative = growth inhibition, most hits filed as inhibitors | AID 686979; also: potency is read from the fitted curve at half-maximal effect; nearly all actives have a fitted effect of over 55% in size
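Cell growth measured by CellTiter-Glo luminescence after a minimum 48 h, 37 C compound exposure with 20 nM CPT in Tdp1-knockout DT40 cells stably expressing hTDP1, seeded 400/well; qHTS titration format.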
* = called active by the depositor; ? = inconclusive; . = no result given; [ ] = dose if it differs, or a comment. Unless noted, calls follow the shape of the dose curve; as a rule, active = well fitted curve in the direction sought with a large enough effect; inconclusive = small, poorly fitted or top-dose-only effect, or another doubt; inactive = no such curve, though single readings can be large; an effect the other way counts as inactive or inconclusive. % is scaled to controls: 0 for no effect and ±100 for the full control effect.

SMILES	IL-1B inflam inh	TDP1 cell noCPT	ELG1 repair inh	Giardia killer	TDP1 block	TDP1 cell CPT
Fc1ccc(CN2CCN(c3ccc(Cl)cc3)CC2)cc1	13.2	?	-10.1%	-3.5	6.1%	-28.5%
Cc1ccccc1C(=O)Nc1ccc(C(=O)OCc2cc(=O)n3nc(C4CC4)sc3n2)cc1	.	?	.	.	-1.2%	20.6µM*
COc1ccccc1CNCCc1cccc(Cl)c1	.	14.6µM*	.	.	.	18.4µM*
C=C(CC1(C(C)NP(=O)(c2ccccc2)c2ccccc2)CC1)c1ccccc1 (stereo not given)	.	.	.	.	9.9%	.
Nc1c([N+](=O)[O-])ccc(Oc2ccccc2)c1Cl	.	.	.	.	21.3%	.
CCNN	.	.	.	.	-6.9%	.
CC(C)(C)OOC(C)(C)C	.	.	.	.	16.1%	.
Cc1ccccc1-n1c(CF)nc2ccc(N)cc2c1=O	.	-23.4%	.	.	.	-28.0%
CCCC[N+](=O)[O-]	.	.	.	.	11.6%	.
CC[C@]1(C(=O)OC)[C@H]2C(=O)N(Cc3ccccc3)C(=O)[C@H]2[C@H]2CN=C(SCc3ccc(C)cc3)N21	18.9	18.4µM*	-11.8%	-5.7	0.0%[56.1 µM]	?
O=C(NCCCn1ccnc1)C(Cl)(Cl)Cl	11.5	11.3%	-2.2%	-20.1	6.0%	0.7%
CN(C)C(=O)Oc1ccc2c(c1)O/C(=C\c1cccc(Cl)c1)C2=O	-61.0*	-22.7%	?	-2.4	.	11.3%
COC1=C[C@H]2C3=C([C@H]2C1=O)[C@H](NC(C)=O)CCc1cc(OC)c(OC)c(OC)c13	.	.	.	.	6.5%[56.1 µM]	.
COc1ccc(-n2nnnc2C(C2CC2)N2CCC3(CC2)C(=O)NCN3c2ccccc2)cc1 (stereo not given)	-17.7	?	.	.	.	?
CC(C)(C)n1nnnc1C(C1CC1)N1CCC2(CC1)C(=O)NCN2c1ccccc1 (stereo not given)	-20.7	16.4µM*	.	.	.	?
COc1cc(C2C(C#N)=C(N)Oc3cc(O)ccc32)cc(OC)c1OC (stereo not given)	20.0	1.03µM*	?	-2.4	3.2%	1.03µM*
COc1ccc(-c2cc(C(=O)N3CCN(c4ccccc4OC)CC3)c3cc(C(C)C)ccc3n2)cc1	.	20.6µM*	.	.	2.6%	23.1µM*
C=C(C)[C@@]12OC3(c4ccccc4)O[C@@H]1C1[C@@H]4O[C@]4(CO)[C@@H](O)[C@]4(O)C(=O)C(C)=C[C@H]4[C@@]1(O3)[C@H](C)[C@H]2OC(=O)/C=C/C=C/c1ccccc1 (stereo not given in full)	97.4	3.26µM*	.	-15.7	.	16.4µM*
CC(=O)N1N=C(c2cccnc2)CC1c1ccccc1O (stereo not given)	97.3	-10.7%	-0.7%	32.1	.	-11.7%
CC(=O)O[C@@H]1[C@@H](O)C2OC3C=C(C)C(=O)[C@@H](O)[C@]3(CO)C1(C)C21CO1 (stereo not given in full)	.	.	.	.	4.3%	.
CN(N=Cc1ccc([N+](=O)[O-])cc1)c1ccccn1	-57.6*	?	.	.	.	?
Cc1cccc(CCNCc2cc3cccc(C)c3[nH]c2=O)c1	-28.5	13µM*	5.1%	7.2	5.4%	8.2µM*
Cc1cccc(C)c1-n1nnnc1C(C1CC1)N1CCC2(CC1)C(=O)NCN2c1ccccc1 (stereo not given)	-27.8	14.6µM*	.	.	.	16.4µM*
CCOC(=O)[C@]12Cc3cc4ccccc4cc3[C@H]1N(Cc1ccccc1)C(=O)c1cc(OC)ccc12	-109.3*	6.51µM*	.	.	.	8.2µM*
O=S(=O)(NCC(c1cccnc1)N1CCN(c2ccc(F)cc2)CC1)c1ccccc1 (stereo not given)	9.1	20.6µM*	.	-3.0	.	11.6µM*
SMILES	IL-1B inflam inh	TDP1 cell noCPT	ELG1 repair inh	Giardia killer	TDP1 block	TDP1 cell CPT
CC1=CC(=C2C(=O)NC(=S)NC2=O)C=C(C(F)(F)F)N1Cc1ccccc1	32.4	1.64µM*	?	3.6	2.6%	1.64µM*
COc1cccc(NC(=O)CSC2=Nc3ccccc3C3=NC(CCC(=O)NCCc4ccccc4)C(=O)N23)c1 (stereo not given)	.	20.6µM*	.	.	1.5%	20.6µM*
CCN1CCN(Cc2ccc(C)cc2)CC1	9.1	-0.9%	10.7%	-0.2	-1.9%	-14.0%
CCCN(CCC)c1c([N+](=O)[O-])cc(S(N)(=O)=O)cc1[N+](=O)[O-]	.	30.6µM*	.	.	15.4%	?
CCOc1ccccc1CN1C2CCC1CC(c1ccc(C)cc1)C2 (stereo not given)	-12.2	18.4µM*	-16.5%	11.8	.	23.1µM*
CCC(C)C(=O)N[C@@H](c1ccccc1)[C@@H](O)C(=O)O[C@H]1C[C@@]2(O)[C@@H](OC(=O)c3ccccc3)C3[C@](C)(C(=O)[C@H](OC(C)=O)C(=C1C)C2(C)C)[C@@H](O)C[C@H]1OC[C@@]31OC(C)=O (stereo not given in full)	16.9	0.184µM*	-16.9%	-0.8	.	0.0291µM*
COc1ccc(NS(=O)(=O)c2cc(NC(=O)COc3ccccc3)ccc2N2CCOCC2)cc1	-18.4	?	?	13.9	2.4%	?
COC(=O)C1=C(c2cc3ccccc3s2)C[C@@H]2CC[C@H]1N2C	-9.2	-22.8%	?	-0.3	0.6%	-8.6%
O=P(O)(Oc1ccccc1)OC(c1ccccc1)C(F)(F)C(F)(F)F (stereo not given)	31.5	-13.4%	-1.9%	-16.5	-2.9%	4.2%
CC(=O)c1ccc(NC(=O)c2cc(CC(C)C)on2)cc1	-17.7	-10.6%	?	-3.0	7.6%	-3.2%
CN1C2CC(OC(=O)C(CO)c3ccccc3)C[C@@H]1[C@H]1OC21 (stereo not given in full)	.	-1.3%	.	.	10.7%[56.1 µM]	2.6%
C=CCN1CCCC1CNC(=O)c1cc2[nH]nnc2cc1OC (stereo not given)	-15.9	?	14.4%	-3.5	.	0.1%
COc1ccc(OC)c(N2C(=O)NC(=O)/C(=C\c3ccc([N+](=O)[O-])s3)C2=O)c1	?	?	0.4%	11.2	-1.6%	16.4µM*
C[C@]12CCC3C(CC[C@H]4C[C@H](O)CC[C@]34C)C1C[C@H](O)[C@@H]2O (stereo not given in full)	25.8	-29.5%	-22.5%	6.2	0.2%	?
CCN(CC)C(=O)c1ccc(NC(=O)CCCSc2ccccc2)cc1	-11.3	?	-13.6%	-0.9	1.2%	-2.2%
Cc1cccc(C)c1-n1nnnc1C(c1ccccc1)N1CCC2(CC1)C(=O)NCN2c1ccccc1 (stereo not given)	?	20.6µM*	.	.	.	23.1µM*
CCC1(CC)C(=O)NC(=O)NC1=O	.	18.9%	.	.	3.1%	2.3%
CCN(CC)C(=O)c1ccc(NC(=O)CNC(C)c2cccc3ccccc23)cc1 (stereo not given)	-14.5	?	?	-8.5	5.8%	-18.6%

Screens as filed in PubChem BioAssay.
